Peg3 prom inh-1 – Peg3 promoter-driven luciferase inhibitors, primary screen, cell-based, HeLa, luciferase luminescence; HeLa PEG-Prom luciferase reporter, overnight; inhibition, % at 20 µM; actives 1.7% (n = 360,000); AID 588405, 2011;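 active means inhibition of at least 50% at 20 µM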
HIF-2a block – HIF-2a reporter inhibitors, primary screen, luminescence, 786-0 RCC cells; 786-0 RCC cells HIF-2a reporter, luciferase luminescence, overnight; inhibition, % at 18.8 µM; actives 0.72% (n = 360,000);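 active means inhibition of the luminescence signal of 40% or more relative to plate controls, in a single-dose primary screen at 18.75 µM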
CF NFkB inh – inhibitors of PAF-induced NF-kB signaling, primary screen, cell-based, GFP fluorescence, uHTS. KKLEB NF-kB-GFP reporter, GFP fluorescence overnight. inhibition, % at 5 µM. actives 0.86% (n = 360,000). AID 588850, 2011;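 active means at least 50% inhibition at 5 µM, scaled per plate between neutral and stimulator controls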;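 further: PAF is a Pseudomonas aeruginosa culture filtrate used as stimulus; plate controls were PAF-stimulated DMSO wells for no effect and unstimulated DMSO wells for full effect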
TWEAK Fn14 block – inhibitors of TWEAK-Fn14 signaling, primary screen, luciferase reporter cells, uHTS; inhibition, % at 10 µM; TWEAK-stimulated Fn14 reporter cells, luciferase luminescence, 8 h; AID 1159606, 2016; actives 2% (n = 360,000); in the data active means inhibition above about 50%
TROY NFkB inh – inhibitors of TROY-driven NF-kB signaling, primary screen, Q293 LMP1-TROYcd cells, NF-kB luciferase, uHTS; Q293 LMP1-TROYcd NF-kB luciferase reporter, 4 h; inhibition, % at 10 µM; actives 0.98% (n = 360,000);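 active means compounds whose plate-normalised and pattern-corrected inhibition of the luciferase reporter signal at the single screening dose is 50% or more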
KKLEB cytotox – cytotoxicity in KKLEB CF airway cells, primary screen, cytotoxicity control for CF NF-kB inhibitor project, cell-based, uHTS, fluorescence assay plates; AID 602141, 2011; activity change (cytotoxicity), % at 5 µM; KKLEB CF airway cells viability, ATPlite luminescence, overnight; stronger effect = lower value; cells stimulated with P. aeruginosa culture filtrate; actives 0.36% (n = 360,000);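 active means corrected activity change at or below -50% at 5 µM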
Peg3 prom inh-2 – Peg3 promoter reporter inhibitors, retest, confirmation, cell-based, HeLa, luciferase reporter, single concentration. HeLa PEG-Prom luciferase reporter, luminescence, overnight. inhibition, % at 20 µM. actives 84% (n = 1,300). shares compounds with Peg3 prom inh-1. AID 602417, 2012;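 active means at 20 µM dose, 40% or more inhibition averaged across four replicates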
* hit, by the source's call; . = no result shown; ! = not active in a repeat. Hits are enriched below; roughly 4% of the tested compounds scored in any of these assays.

SMILES | Peg3 prom inh-1 | HIF-2a block | CF NFkB inh | TWEAK Fn14 block | TROY NFkB inh | KKLEB cytotox | Peg3 prom inh-2
CCCOc1ccc(NC(=O)CC2C(=O)N(CC)C(=S)N2CCCN2CCN(Cc3ccccc3)CC2)cc1 (configuration not stated) | 76* | 8 | -12 | 20 | 2 | -15 | 80*
CCCC(=O)NC(c1ccc(C(C)C)cc1)c1ccc2cccnc2c1O (configuration not stated) | 67* | 18 | -6 | 29 | 34 | -5 | 70*
CC(=O)c1sc2c(c1OC(=O)c1ccc(Cl)cc1Cl)c(=O)n(-c1ccccc1)c(=S)n2-c1ccccc1 | 80* | 37 | 54* | 49 | -73 | -17 | 59*
CCOc1ccc(CCNC(=O)COC(=O)CCc2cc(OC)c(OC)c(OC)c2)cc1OCC | 2 | -2 | 4 | -25 | -15 | 9 | .
COc1ccc(-c2sc3ccccc3c2C#Cc2cncn2C)cc1 | 52* | 22 | 17 | -21 | -1 | 0 | 33
CCCc1nc(SCC(=O)N2CCCc3ccccc32)c2c(=O)n(C)c(=O)n(C)c2n1 | 53* | 15 | 9 | 46 | 48 | 17 | 46*
Cc1nnc(SCC(=O)Nc2ccc([N+](=O)[O-])cc2)n1C | 5 | 16 | -4 | -23 | 2 | 7 | .
O=C(Nc1ccccc1OC(F)F)c1cc2c(s1)CCC2 | -178 | -209 | 10 | -54 | -64 | 2 | .
CN(C)C=NC(=O)c1[nH]c2ccc(Cl)cc2c1-c1ccccc1 | 72* | 25 | 22 | 69* | 43 | 2 | 81*
CCN1CCN(Cc2ccc(NC(=O)c3cc(NC(=O)c4ccno4)cc(OC)c3)cc2C(F)(F)F)CC1 | 62*! | -26 | 9 | 7 | -10 | -4 | 48*
Cc1occc1-c1nc(-c2ccccn2)no1 | -71 | -62 | -8 | 62* | 3 | -1 | .
c1cc(-c2ccc(N3CCOCC3)cc2)n2cnnc2c1 | -34 | -76 | -9 | -3 | -21 | -1 | .
CCCCOc1ccccc1P(=O)(O)CP(=O)(c1ccccc1)c1ccccc1 | 1 | 3 | -10 | 0 | 1 | 3 | .
Cc1cc2c(cc1S(=O)(=O)Nc1cccc(F)c1C)NC(=O)CO2 | 10 | 17 | 3 | -2 | 25 | 5 | .
COc1cccc(/C=N/Nc2ccc(C(=O)O)cc2)c1O | 101* | 95* | 0 | 103* | 84* | 7 | 94*
CCCCCN1C=CC(=C2C(=O)c3ccccc3C2=O)C=C1 | 103* | 88* | -5 | 77* | 78* | -82* | 91*
O=C(CSc1nnc2c(n1)[nH]c1ccccc12)Nc1ccc2c(c1)OCO2 | -37 | -92 | -11 | -2 | 25 | -6 | .
CCCC(=O)NC(c1ccc(N(C)C)cc1)c1ccc2cccnc2c1O (configuration not stated) | 57* | 8 | 16 | 3 | 6 | -3 | 68*
COc1ccc2nc(C)cc(SCC(=O)N/N=C/c3c(OC)ccc4ccccc34)c2c1 | 63* | 4 | -5 | -8 | 10 | -13 | 20
O=C(N/N=C(\c1ccccc1)c1ccccn1)c1cccc([N+](=O)[O-])c1 | 51* | 13 | -5 | -28 | -10 | 2 | 62*
CN(C)c1ccc(C(CNC(=O)c2ccc(-c3ccccc3)cc2)N2CCOCC2)cc1 (configuration not stated) | -18 | -6 | 4 | 2 | 10 | 2 | .
O=C(Nc1ccccc1C(=O)O)c1ccc(CN2C(=O)c3ccccc3C2=O)cc1 | 8 | -4 | 9 | 2 | -25 | 2 | .
CCSc1ncc(Cl)c(C(=O)Nc2ccc(S(=O)(=O)Nc3onc(C)c3C)cc2)n1 | 9 | 8 | 5 | 5 | -6 | 10 | .
CC(C)CNC(=O)CO/N=C/c1ccccc1Cl | -3 | 0 | -1 | 17 | -15 | -3 | .
CC1=NN(c2cccc(C(=O)O)c2)C(=O)/C1=C\C=C/c1ccccc1 | 78* | 59* | 64* | 91* | 54* | -15 | 52*

Assay outcomes deposited in PubChem BioAssay by Sanford-Burnham Center for Chemical Genomics.
